# Giardia FBPA inh: inhibitors of Giardia lamblia fructose-1,6-bisphosphate aldolase; hit rate 0.71% among 290,000; purified Giardia FBPA; Potency, µM (top dose mostly 59.6 µM), for inactives: at the highest dose activity, negative = inhibition, hits mostly inhibitors; A8B2U2; further: nearly all actives have a fitted effect of over 55% in size
# Target sequence (A8B2U2 whole entry, looked up): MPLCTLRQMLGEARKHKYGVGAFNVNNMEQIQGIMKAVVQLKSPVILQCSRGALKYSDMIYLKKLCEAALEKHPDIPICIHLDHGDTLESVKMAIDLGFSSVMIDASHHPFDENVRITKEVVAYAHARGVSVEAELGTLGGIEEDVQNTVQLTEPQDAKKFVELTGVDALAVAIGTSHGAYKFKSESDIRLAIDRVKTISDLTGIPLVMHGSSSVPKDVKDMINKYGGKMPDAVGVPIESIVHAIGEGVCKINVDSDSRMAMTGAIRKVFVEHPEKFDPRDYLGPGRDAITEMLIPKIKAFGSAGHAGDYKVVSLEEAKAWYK
#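 40 nM FBPA preincubated 10 min at RT with compound (up to 57.5 uM final), then substrate plus GAPDH/TPI/NAD/arsenate coupling and diaphorase/resazurin added. Fluorescence read after 20 min at RT, 525/598 nm.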
# AmpC no deterg: AmpC beta-lactamase inhibition without detergent; AmpC nitrocefin hydrolysis, absorbance 480 nm, 0.0001% Triton; P00811; AID 485341; hit rate 0.52% among 330,000; Potency, µM (series often up to 57.1 µM), for inactives: at the top dose activity change, negative = inhibition, most hits filed as inhibitors;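 further: plate controls were no compound for no effect and no enzyme for full effect; nearly all actives have a fitted effect of over 20% in size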
# Target sequence (P00811 whole entry, looked up): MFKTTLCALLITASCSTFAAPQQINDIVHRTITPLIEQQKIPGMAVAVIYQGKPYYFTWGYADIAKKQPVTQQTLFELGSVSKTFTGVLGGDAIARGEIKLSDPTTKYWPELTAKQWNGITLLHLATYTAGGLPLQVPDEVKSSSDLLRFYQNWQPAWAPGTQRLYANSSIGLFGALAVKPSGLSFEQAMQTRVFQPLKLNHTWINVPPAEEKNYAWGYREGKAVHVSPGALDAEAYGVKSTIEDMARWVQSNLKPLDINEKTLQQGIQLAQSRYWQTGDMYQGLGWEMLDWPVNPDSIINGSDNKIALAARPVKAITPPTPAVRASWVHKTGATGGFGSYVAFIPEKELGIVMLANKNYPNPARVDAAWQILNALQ
#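 20 mM phosphate pH 7.0 + 0.01% (detergent screen) or 0.0001% Triton X-100; 5.3 nM AmpC reagent; cpd preinc 15 min RT; nitrocefin (800 uM stock) to start; A480 q20 s × 4 min; Activity was normalised to no-enzyme and no-compound control wells.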
# RE007 growth inh: less growth of the S. pombe RE007 Vpr strain | S. pombe RE007 Vpr strain, BacTiter-Glo ATP luminescence, 24 h | hit rate 0.21% among 360,000 | Potency, µM (titrated, usually from 92.2 µM), without a hit: at the highest dose activity change, negative = less growth, most hits filed as inhibitors; active means well fitted falling curve with a large enough effect; inconclusive means small, poorly fitted or top-dose-only effect; inactive means no such curve, though single readings can be large or run the other way; further: nearly all actives have a fitted effect of over 50% in size
#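 Fission yeast strain RE007, carrying one chromosomally integrated HIV-1 vpr copy, was seeded at OD 0.01 in PMG+AL medium with 23 nL pinned compound. After 24 h at 30 °C and 99% humidity, viability was read by BacTiter-Glo luminescence.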
# Sm TGR block: inhibitors of Schistosoma mansoni thioredoxin glutathione reductase; Q962Y6; purified TGR, DTNB reduction, TNB absorbance 405 nm; Potency, µM (doses to about 114 µM), for the others: top-dose activity change, negative = inhibition, actives largely listed as inhibitors; hit rate 3% among 360,000; further: nearly all actives have a fitted effect of over 60% in size
#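 First, TGR (20 nM dispensed) and NADPH were mixed with compound. Second, a 15 min room-temperature incubation followed. Third, further NADPH and then DTNB were added to start the reaction. Finally, TNB absorbance was monitored kinetically.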
# AmpC inh detg: blocks E. coli AmpC beta-lactamase in detergent assay. hit rate 0.041% among 370,000. Potency, µM (doses to about 114 µM), for the others: top-dose activity change, negative = inhibition, usual class: inhibitors. P00811. AID 485294. AmpC hydrolysis of nitrocefin, absorbance 480 nm, 0.01% Triton;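 further: 0% = no-compound wells and -100% = no-enzyme wells; nearly all actives have a fitted effect of over 25% in size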
#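 AmpC (5.3 nM in the dispensed reagent) in 20 mM phosphate pH 7.0 with 0.01% (detergent screen) or 0.0001% Triton X-100 was preincubated with compounds for 15 min at room temperature. Nitrocefin was then added from an 800 uM solution, and hydrolysis was followed at 480 nm.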
# Active calls of the source: *; ? = inconclusive; nt = no result given; ! = a repeat was not active; [ ] = remark or other dose. Hits are enriched below; roughly 3.4% of the tested compounds scored in any of these assays. Unless noted, the call rests on the fitted dose curve; in most records, active means well fitted curve in the direction sought with a large enough effect; inconclusive means small, poorly fitted or top-dose-only effect, or another doubt; inactive means no such curve, though single readings can be large; an effect the other way counts as inactive or inconclusive. Unless noted, on the % scale 0 is the no-effect control and ±100 the full control effect; potency means the concentration at half of the fitted maximal effect.
SMILES,Giardia FBPA inh,AmpC no deterg,RE007 growth inh,Sm TGR block,AmpC inh detg
CC(=O)Nc1ccccc1,1%,-6%,-1%[18.4 µM],nt,nt
Cc1cccc(NC(=O)CCN2C(=O)c3cccc([N+](=O)[O-])c3C2=O)c1,-1%,-14%,1%,0%,?
CC(=O)Nc1ccc(S(=O)(=O)N2CCC(NC(=O)C(Cc3cccc(F)c3)NC(C)=O)CC2)cc1 (centres undefined),nt,21%,27%,45µM*,3%
CN(Cc1ccccc1)C(=O)CCS(=O)(=O)c1ccc2c(c1)n(C)c(=O)c(=O)n2C,7%,0.5µM*,-8%,22µM*,?
COC(=O)c1cccc(Cn2c(Cl)c(/C=N/NC(=O)c3ccco3)sc2=O)c1,nt,-45%,-12%,35µM*,-2%
CCOC(=O)c1scc(-c2ccc(C)cc2)c1S(=O)(=O)Nc1ccc(OC)c(Cl)c1,nt,nt,nt,-15%,27%
COc1cc2c(cc1OC)C1O[C@](CCCCN3C(=O)c4ccccc4C3=O)(C2)OC2=C1C(=O)c1ccccc1C2=O,?,-21%[11.4 µM],nt,4µM*,?
Cc1c(Cl)cccc1NC(=O)CSc1nc(=O)n(Cc2ccco2)c2c1CCC2,nt,nt,nt,40µM*,-5%
CCCOc1ccc(Cl)cc1/C=C1/C(=O)ON=C1C,-16%,-11%,-2%,14µM*,-12%
O=C(C1=C[C@H](C2CCCCC2)C[C@H](OCCCCO)O1)N1CCN(Cc2ccccc2)CC1,-9%,199%,2%,35µM*,4%
C=CC(C1=CC(=O)C(OC)=CC1=O)c1ccc(OC)cc1 (centres undefined),20µM*,nt,nt,nt,nt
Clc1ccccc1CN1CCN(/N=C/C=C\c2ccco2)CC1,1%,-5%,-11%,50µM*,0%
CC(C)NC[C@H](O)c1ccc(O)c(O)c1,10µM*!,-14%,9%[18.4 µM],45µM*,?
CCOC(=O)c1c(NC(=O)Cc2ccccc2)sc2c1CCN(CC)C2,?,114%,0%,-4%,?
O=S(=O)(Cc1ccc(Cl)cc1)Nc1ccc(Cl)cn1,-5%,-29%,4%,0%,-5%
Cc1cc(C(=O)CCl)c(C)n1-c1cccc(S(=O)(=O)N2CCOCC2)c1,-1%,-13%,-3%,3.5µM*,11%
O=S(=O)(Nc1ccc2nc(-c3ccc(Br)o3)[nH]c2c1)c1ccccc1,-21%,25µM*,nt,28µM*,-3%
CCOC(=O)CN1C(=O)S/C(=C/c2ccc(N3CCCCC3)o2)C1=O,-24%,-9%,-5%,-9%,2%
Cc1ccc(Nc2sc(C(=O)c3ccccc3)c(N)c2C(=O)NC(C)C)cc1,nt,nt,nt,32µM*,8%
COc1ccc(NC(=O)c2c(NCc3ccc(C)o3)sc3c2CCC(C)C3)cc1 (centres undefined),nt,nt,nt,10µM*,9%
CCCC(=O)N(c1ccc2oc(=O)sc2c1)S(=O)(=O)c1ccccc1,-11%,10µM*,-2%,2%,?
COc1ccc(CC(=O)OCCN(C)C)cc1,-5%,-7%,-10%,1%,?
COc1ccc2[nH]c(=O)c(CN(Cc3ccco3)C(c3nnnn3Cc3ccccc3)C(C)C)cc2c1 (centres undefined),-7%,-13%,11%,-32%,-10%
NS(=O)(=O)c1ccc(CCNC(=O)c2cc(-c3ccccc3)nc3ccccc23)cc1,-1%,-42%,-2%,-4%,-8%
O=S(=O)([N-]c1nc2ccccc2nc1-n1cc[n+](Cc2ccccc2)c1)c1ccc(Cl)cc1,1%,-2%,2%,-35%,4%
SMILES,Giardia FBPA inh,AmpC no deterg,RE007 growth inh,Sm TGR block,AmpC inh detg
CCOC(=O)/C=C1\CN(CCC(C)C)S(=O)(=O)c2ccccc21,14%,-3%,16%,56µM*,-14%
COC(=O)C1=C(C(=O)OC)C2c3ccccc3C1c1ccccc12,nt,nt,10%,nt,nt
CCOC(=O)c1cc(-c2ccc(F)cc2)n(CC(=O)NCc2ccc(OC)cc2)c1C,nt,nt,nt,3%,3%
Cc1cccc(-c2nc3c(c(SCC(=O)N4CCOCC4)n2)Cc2c(CO)cnc(C)c2O3)c1,nt,190%,9%,22µM*,5%
O=C(/C=C/c1ccccc1)N1CCN(C(=O)c2ccco2)CC1,3%,-19%,10%,10%,-3%
CCN(CC)C(=O)CC(c1ccc(F)cc1)c1ccco1 (centres undefined),0%,56%,2%,28µM*,0%
CCOC(=O)CC(NC(=O)c1ccco1)c1ccccc1Cl (centres undefined),3%,-6%,4%,10%,?
COC(=O)c1ccc(CSc2nc3ccc(Cl)cc3[nH]2)o1,-17%,-31%,-18%,?,-4%
Cc1cc(C(c2ccc(C)o2)c2ccc(C)o2)c(O)c([N+](=O)[O-])c1,-18%,-40%,-25%,45µM*,?
O=C(NC1=C(Nc2ccc(F)cc2)C(=O)c2ccccc2C1=O)c1ccc(Cl)cc1,?,-30%,?,22µM*,1%
COCCn1c(-c2ccco2)nc2nc3ccccc3nc21,-8%,-15%,9%,7%,?
CC1=C(C(N)=O)C(c2cccs2)n2nc(-c3cccc(C)c3)nc2N1 (centres undefined),0%,1%,8%,8%,0%
CCOc1ccc(C(=O)Nc2cc(C)ccn2)cc1,-1%,-10%,40µM*,-1%,-3%
Cc1ccc(Sc2cc(C(=O)NCCN(C)C)c3ccccc3n2)cc1,5%,34%,-5%,-21%,-10%
Cc1cc(-c2nc3ncccc3o2)ccc1NC(=O)c1ccc(Cl)cc1,nt,nt,nt,89µM*,-1%
CCCN1CCN(C(=O)CN2C(=O)CC(C)(C)S(=O)(=O)c3ccccc32)CC1,2%,-12%,-9%,?,0%
O=C1CCCC(=O)C1C1c2ccccc2CCN1C(=O)CCl (centres undefined),-6%,-15%,20%,45µM*,-7%
O=C(CCc1ccccn1)N1CCCC(N2CCN(c3ccc(F)cc3)CC2)C1 (centres undefined),5%,33%,2%,-29%,2%
O=C1OC(NC(=O)c2ccccc2)C(n2cc(CO)nn2)=C1Cl (centres undefined),-6%,-34%,13%,0.79µM*,?
Cc1ccccc1CSc1nnc(-c2ccco2)n1Cc1ccco1,-2%,2%,9%,?,-4%
CN(C)c1ccc(/C=N/NC2=NS(=O)(=O)c3ccccc32)cc1,?,-21%,33%,11%,-7%
COc1ccc(-c2n[nH]c(=S)n2/N=C/C=C/c2ccccc2OC)cc1,16%,-58%,nt,-2%,-9%
Cc1ccc(-c2cc(C(=O)N(C)CC(=O)Nc3ccccc3Br)c3ccccc3n2)o1,nt,-40%,-6%,16µM*,16%
